From PubChem BioAssay (Tox21) come the findings set out here.

The nature of test [1]: qHTS assay to identify small molecule antagonists of the estrogen related receptor (ERR) signaling pathway from Tox21 library - cell viability counter screen (AID 1224834). Note: nearly all actives have a fitted effect of over 30% in size. In outline: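 Viability readout (CellTiter-Fluor fluorescence, 30 min at 37 C) multiplexed with the ERR assay; cells treated 17.5 h at 37 C with compounds delivered in DMSO.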
Test [2] deals with Luciferin 4-monooxygenase (Photinus pyralis) (UniProt P08659). Put plainly: qHTS assay to identify small molecule inhibitors of firefly luciferase (AID 1224835). Note: nearly all actives have a fitted effect of over 25% in size. An outline of the steps: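 Biochemical qHTS: compounds run as interplate titrations against purified firefly enzyme, with D-luciferin and ATP each at its KM concentration. Light output recorded by CCD imaging.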
Test [3] is described as follows: qHTS assay to identify small molecule agonists of the constitutive androstane receptor (CAR) signaling pathway - cell viability counter screen (AID 1224836). Note: nearly all actives have a fitted effect of over 45% in size. In outline:
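HepG2-CYP2B6-hCAR, 2500 cells/well, 4 h pre-incubation; cpd 15 conc + PK11195 0.75 uM final; 23 h, 37 C/5% CO2; CellTiter-Fluor, fluorescence.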

A short description of test [4]: qHTS assay to identify small molecule antagonists of the constitutive androstane receptor (CAR) signaling pathway - cell viability counter screen (AID 1224837). Note: nearly all actives have a fitted effect of over 45% in size. In outline:
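Fluorescence from CellTiter-Fluor served as the viability signal. Human hepatoma HepG2 cells stably bearing hCAR and CYP2B6-2.2kb received compound plus CITCO (50 nM final) for 23 hr.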

For test [5], the target named is Nuclear receptor subfamily 1 group I member 3 (Homo sapiens) (UniProt Q14994). In words: qHTS assay to identify small molecule antagonists of the constitutive androstane receptor (CAR) signaling pathway (AID 1224838).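 Note: HepG2 cells stably expressing hCAR with CYP2B6 luciferase reporter stimulated by CITCO; nearly all actives have a fitted effect of over 40% in size.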 In outline: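 Quantitative HTS in double-stable HepG2-CYP2B6-hCAR cells. After 4 h plating, cells get compound (15 concentrations) and CITCO at 50 nM final, incubate 24 h at 37 C, then ONE-Glo luminescence is read.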

The target is the same in test [6]. In words: qHTS assay to identify small molecule agonists of the constitutive androstane receptor (CAR) signaling pathway (AID 1224839).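 Note: HepG2 cells stably carrying human CAR and a CYP2B6 luciferase reporter; nearly all actives have a fitted effect of over 15% in size.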 An outline of the steps:
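HepG2-CYP2B6-hCAR cells, 2500/well, 4 h pre-incubation; compounds 15 conc.; PK11195 0.75 uM final; 24 h, 37 C/5% CO2; ONE-Glo luciferase read.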

Test [7] in a line: qHTS assay to identify small molecule antagonists of the estrogen related receptor signaling pathway with the pleiotropic PPARgamma coactivator (PGC) from Tox21 10K library - cell viability counter screen (AID 1224840; active = well fitted cell-killing curve with a large enough effect in the repeat runs, not every such curve was filed as active; note: nearly all actives have a fitted effect of over 40% in size). In outline:
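Compounds in DMSO, alongside positive and negative controls, were pinned onto PGC/ERR cells (2,000 per well). Exposure lasted 17.5 hours at 37 C, followed by a 30-minute CellTiter-Fluor incubation and fluorescence reading.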

Test [8] can be described thus: qHTS assay to identify small molecule agonists of the hypoxia (HIF-1) signaling pathway - cell viability counter screen (AID 1224844; calls by dose curve; note: nearly all actives have a fitted effect of over 50% in size). In outline:
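Luminescent ATP content (CellTiter-Glo, 30 min, room temperature) served as the viability measure in HRE-bla ME-180 cells exposed to compounds for 17 hrs in low-serum medium (0.5% dialyzed FBS).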

The nature of test [9]: qHTS assay to identify small molecule agonists of H2AX (AID 1224845; active = well fitted activation curve with a large enough effect in the signal ratio in the repeat runs, not every such curve was filed as active; the % refers to the signal ratio; note: potency is the fitted concentration of half-maximal effect). An outline of the steps:
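Wild-type CHO-K1 cells, plated overnight, exposed 3hr at 37C to 15 concentrations (0.76% DMSO final). Lysed, then HTRF anti-pH2AX (S139) cryptate and anti-H2AX-d2 antibodies, 24 hr room temperature; 665/620 nm emission read.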

Test [10] is described as follows: qHTS assay to identify small molecule agonists of the hypoxia (HIF-1) signaling pathway (AID 1224846; active = well fitted activation curve with a large enough effect in the signal ratio in the repeat runs, not every such curve was filed as active; the % refers to the signal ratio). In outline:
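Measured by blue/green FRET after loading CCF4-AM: beta-lactamase expressed from a hypoxia response element in ME-180 cells. Test agents were delivered in DMSO and left 17 hrs; cells had been plated 5 hrs earlier in low-serum (0.5% dialyzed FBS) medium.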

A short description of test [11]: qHTS assay to identify small molecule agonists of H2AX - cell viability counter screen (AID 1224847; calls by dose curve; note: top concentration of the series differs between compounds; nearly all actives have a fitted effect of over 30% in size). In outline: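 Cells plated first: CHO-K1, 1000 per well in 10% FBS medium, incubated overnight at 37C. Then 15-point compound titration added (final DMSO 0.76%) for 3 hr. Finally CellTiter-Glo added and luminescence read.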
A short description of test [12]: qHTS RealTime-Glo MT Cell Viability Assay in HepG2 cells - 24 hour (AID 1224867). Note: nearly all actives have a fitted effect of over 50% in size. In outline: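 HepG2 suspension premixed with RealTime-Glo reagents is plated at 600 cells per well and left 5 h at 37 C/5% CO2. Compounds in DMSO then go in, and bioluminescence reflecting viable cell number is recorded over 40 h.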
Test [13] in a line: qHTS RealTime-Glo MT Cell Viability Assay in HEK293 cells - 32 hour (AID 1224868). Note: top concentration of the series differs between compounds; nearly all actives have a fitted effect of over 50% in size. In outline:
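Reads taken at 0, 8, 16, 24, 32 and 40 h from the same wells. HEK293 cells (600/well) carried RealTime-Glo reagents from seeding, with compound added after a 5 h settle at 37 C.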

Test [14] can be described thus: A CellTox Green Cytotoxicity Assay to monitor cytotoxicity in HEK293 cells - 0 hour (AID 1224869). Note: nearly all actives have a fitted effect of over 50% in size. In outline: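 Each value comes from one timepoint of a single continuous run in which HEK293 cells with CellTox Green were exposed to compound for up to 40 h at 37 C, dye fluorescence rising with cell death.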
A short description of test [15]: qHTS RealTime-Glo MT Cell Viability Assay in HepG2 cells - 40 hour (AID 1224870). Note: nearly all actives have a fitted effect of over 50% in size. In outline: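 HepG2 cells (600/well) mixed with RealTime-Glo MT reagent, settled 5 h at 37 C/5% CO2 before compound addition. Nonlytic NanoLuc luminescence from viable-cell prosubstrate reduction read repeatedly during 40 h treatment at 37 C.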
Test [16] deals with Thyrotropin receptor (Homo sapiens) (UniProt P16473). In words: qHTS assay to identify small molecule agonists of the thyroid stimulating hormone receptor (TSHR) signaling pathway (AID 1224843; calls by dose curve; note: nearly all actives have a fitted effect of over 45% in size; note: potency is the fitted concentration of half-maximal effect). In outline: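 Steps: seed 800 TSHR-HEK293 cells per well; add test compound and hold 30 min at ambient temperature; dispense cAMP-d2 then anti-cAMP cryptate; incubate 1 h at ambient; measure fluorescence intensity.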

Test [17] can be described thus: qHTS assay to identify small molecule antagonists of the estrogen related receptor signaling pathway with the pleiotropic PPARgamma coactivator (PGC) from Tox21 10K library (AID 1224841; call rule not given here). In outline:
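Compound exposure ran 18 hours at 37 C in PGC/ERR cells (2,000/well) that had first rested 6 hours in a 37 C/5% CO2 incubator. Luciferase activity was then detected with One-Glo after a 30-minute room-temperature step.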

Test [18] can be described thus: qHTS assay to identify small molecule agonists of the estrogen related receptor signaling pathway with the pleiotropic PPARgamma coactivator (PGC) from Tox21 10K library (AID 1224842). Note: nearly all actives have a fitted effect of over 15% in size. An outline of the steps: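 PGC/ERR reporter cell line, 2,000 cells per well, incubated 6 h at 37 C before 23 nL compound in DMSO was added. After 18 h at 37 C, One-Glo luminescence read following 30 min at room temperature.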

Test [19] in a line: qHTS assay to identify small molecule antagonists of the estrogen related receptor (ERR) signaling pathway from Tox21 library (AID 1224848). Note: nearly all actives have a fitted effect of over 50% in size. In outline: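 Luminescent reporter read-out (ONE-Glo) from NTP's ERR cell line after 18 h treatment at 37 C with DMSO-dissolved Tox21 compounds; cells pre-plated 6 h beforehand at 2,000 per well.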
Test [20] in a line: qHTS assay to identify small molecule agonists of the estrogen related receptor (ERR) signaling pathway from Tox21 library (AID 1224849; calls by dose curve; note: nearly all actives have a fitted effect of over 15% in size). As to conditions: ERR reporter cell line, ONE-Glo luciferase, 18 h; at 92.4 µM (top of the series) unless noted. In outline: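 We plated ERR reporter cells, waited 6 h, added compounds in DMSO by pin tool and incubated them 18 h at 37 C. ONE-Glo was then added and luminescence read after 30 min.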

Each structure is given as a SMILES string. Unmarked numbers belong to inactive results. Records with an inconclusive call do not appear. Calls of active or inactive are those of the source. Unless noted, calls come from the whole dose curve; as a rule, active = well fitted curve in the direction sought with a large enough effect in the repeat runs; inconclusive = weak or mixed curves; inactive = no such curve, though single readings can be large; an effect the other way counts as inactive or inconclusive.
% is set by controls: 0 for no effect and ±100 for the full control effect.

Chain of Thyrotropin receptor (Homo sapiens) (P16473 whole entry, looked up): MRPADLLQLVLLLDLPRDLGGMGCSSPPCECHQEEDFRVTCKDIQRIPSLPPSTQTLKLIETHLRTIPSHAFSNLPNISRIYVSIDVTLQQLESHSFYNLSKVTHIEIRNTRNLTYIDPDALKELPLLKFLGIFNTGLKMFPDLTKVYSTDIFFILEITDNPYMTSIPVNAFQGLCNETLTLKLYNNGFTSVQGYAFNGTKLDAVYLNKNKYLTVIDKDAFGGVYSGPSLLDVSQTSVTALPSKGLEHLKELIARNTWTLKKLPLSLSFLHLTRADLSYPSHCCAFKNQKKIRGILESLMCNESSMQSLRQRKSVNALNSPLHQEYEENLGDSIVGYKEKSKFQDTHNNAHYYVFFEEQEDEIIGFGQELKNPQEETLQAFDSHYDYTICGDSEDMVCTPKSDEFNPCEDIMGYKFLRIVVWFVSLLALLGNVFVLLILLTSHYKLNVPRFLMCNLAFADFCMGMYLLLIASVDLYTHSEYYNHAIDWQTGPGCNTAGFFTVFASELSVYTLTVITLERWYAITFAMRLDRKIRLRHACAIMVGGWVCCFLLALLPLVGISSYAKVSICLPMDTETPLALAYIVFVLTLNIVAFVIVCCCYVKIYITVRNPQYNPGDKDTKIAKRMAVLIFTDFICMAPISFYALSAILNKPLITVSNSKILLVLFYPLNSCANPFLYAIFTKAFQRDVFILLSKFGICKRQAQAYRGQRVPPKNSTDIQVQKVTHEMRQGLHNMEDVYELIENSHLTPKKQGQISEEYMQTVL
Chain of Nuclear receptor subfamily 1 group I member 3 (Homo sapiens) (Q14994 whole entry, looked up): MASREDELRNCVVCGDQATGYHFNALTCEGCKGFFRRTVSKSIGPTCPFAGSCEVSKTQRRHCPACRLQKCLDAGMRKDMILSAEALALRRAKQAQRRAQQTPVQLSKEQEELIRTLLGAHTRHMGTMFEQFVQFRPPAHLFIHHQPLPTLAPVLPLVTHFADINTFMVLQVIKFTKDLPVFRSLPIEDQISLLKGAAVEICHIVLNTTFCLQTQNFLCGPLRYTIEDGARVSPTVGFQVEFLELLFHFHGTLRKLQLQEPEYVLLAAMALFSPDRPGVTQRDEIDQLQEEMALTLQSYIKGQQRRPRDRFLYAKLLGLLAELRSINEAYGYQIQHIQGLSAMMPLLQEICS
Chain of Luciferin 4-monooxygenase (Photinus pyralis) (P08659 whole entry, looked up): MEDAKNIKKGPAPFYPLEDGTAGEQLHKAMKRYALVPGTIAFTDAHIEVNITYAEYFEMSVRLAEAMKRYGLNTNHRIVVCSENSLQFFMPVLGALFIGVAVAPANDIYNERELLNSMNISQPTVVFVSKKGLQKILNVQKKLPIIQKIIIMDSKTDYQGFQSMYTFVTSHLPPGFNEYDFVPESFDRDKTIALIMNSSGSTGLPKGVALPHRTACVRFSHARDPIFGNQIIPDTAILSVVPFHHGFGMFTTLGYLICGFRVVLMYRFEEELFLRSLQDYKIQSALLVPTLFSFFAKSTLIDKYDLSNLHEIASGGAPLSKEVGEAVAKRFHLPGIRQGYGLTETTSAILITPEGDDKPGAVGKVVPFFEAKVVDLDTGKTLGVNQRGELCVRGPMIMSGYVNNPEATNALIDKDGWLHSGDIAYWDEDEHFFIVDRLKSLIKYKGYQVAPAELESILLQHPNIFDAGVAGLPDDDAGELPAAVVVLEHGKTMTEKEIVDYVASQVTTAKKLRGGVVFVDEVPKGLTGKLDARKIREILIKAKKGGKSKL

In the case of `ClCC(Cl)(Cl)Cl`, the Potency entry in test [1], in [2], in test [3], in [4], in test [5] and in test [6] was “inactive” each time. The Potency result in [7], in test [8], in test [9], in test [11], in test [12] and in test [13] was “inactive” throughout. The Potency result in [14] and in test [15] was “inactive” each time. In addition, in test [10], the outcome was inactive.

As for `N#CC(O)c1ccccc1` (stereo not drawn), the Potency entry in test [1], in test [2], in [3], in [4], in test [5] and in test [6] was “inactive” throughout. Further, the Potency result in test [7], in [16], in test [8], in [9], in test [11] and in test [12] was “inactive” each time. Besides, the Potency entry in test [13], in [14] and in test [15] was “inactive” throughout.

Turning to `COC(=O)c1c(C(F)F)nc(C(F)(F)F)c(C2=NCCS2)c1CC(C)C`, the Potency entry in [1], in test [2], in test [3], in [4], in test [5] and in test [7] was “inactive” in each case. Besides, the Potency entry in [17], in test [16], in test [8], in test [9], in test [11] and in test [19] was “inactive” each time. In addition, the Potency entry in test [12], in test [14] and in test [15] was “inactive” each time. Further, the compound was classed as inactive in test [18] and in [10]. Moreover, the activity change, positive = activation in test [20] was 1.38%.

For the compound `CC(C)[N+](=O)[O-]`, the Potency result in test [1], in test [2], in test [3], in [4], in test [5] and in test [6] was “inactive” each time. The Potency entry in test [7], in test [16], in test [8], in [9], in [11] and in test [12] was “inactive” each time. Further, the Potency result in test [14] and in [15] was “inactive” in each case. Moreover, the outcome in test [10] was inactive.

On to `CCOC(=O)/C=C(C)/C=C/C[C@@H](C)CCCC(C)C`, for which the Potency result in test [1], in test [2], in test [3], in test [4], in [5] and in [6] was “inactive” in each case. Moreover, the Potency result in [7], in test [8], in test [12], in test [13], in [14] and in test [15] was “inactive” in each case. In [9], the Potency was 113 µM (active). The call in test [10] was inactive.

In the case of `CN1C[C@@H](NS(=O)(=O)N(C)C)C[C@@H]2c3cccc4c3c(cn4C)C[C@H]21`, the Potency entry in [1], in test [2], in [3], in [4], in [5] and in [7] was “inactive” each time. Further, the Potency entry in test [16], in test [8], in test [9], in test [11], in [12] and in [13] was “inactive” throughout. Moreover, the Potency result in [14] and in test [15] was “inactive” each time. For the same compound, the outcome in test [10] was inactive.

In the case of `CNCC(=O)c1ccc(O)c(O)c1`, the Potency entry in [1], in test [2], in test [3], in test [4], in test [5] and in test [6] was “inactive” in each case. In addition, the Potency entry in test [7], in test [8], in test [11], in [12], in [13] and in test [14] was “inactive” throughout. Also, the Potency entry in test [15] is “inactive”. Also, in [16], the Potency is 2.37 µM (active). For the same compound, the compound was classed as inactive in [10].

Take `CCN(Cc1ccc(Cl)nc1)/C(=C/[N+](=O)[O-])NC`: the Potency result in test [1], in test [2], in [3], in test [4], in [5] and in test [6] was “inactive” in each case. Moreover, the Potency entry in test [7], in [16], in test [8], in test [9], in [11] and in test [12] was “inactive” each time. In addition, the Potency result in test [13], in test [14] and in test [15] was “inactive” each time.

For `Nc1cnn(-c2ccccc2)c(=O)c1Cl`, the Potency entry in [1], in test [2], in [3], in [4], in test [5] and in test [6] was “inactive” in each case. The Potency result in test [7], in [16], in test [8], in test [9], in test [11] and in [12] was “inactive” in each case. Besides, the Potency entry in [13], in test [14] and in test [15] was “inactive” throughout. In test [10], the outcome was inactive.
